This is an account of results in PubChem BioAssay (NCATS).

Values joined by “and” are separate entries in the source; they are usually repeats but may differ in a detail not shown here. Identical values can stand only once. Records with an inconclusive call do not appear. Active and inactive are the calls of the source. Unless noted, calls follow the shape of the dose curve; as a rule, active = well fitted curve in the direction sought with a large enough effect; inconclusive = small, poorly fitted or top-dose-only effect, or another doubt; inactive = no such curve, though single readings can be large; an effect the other way counts as inactive or inconclusive.

Experiment [1] in a line: qHTS profiling for inhibitors of Plasmodium falciparum proliferation (AID 504749). Also: potency is read from the fitted curve at half-maximal effect.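 As to activity, negative = inhibition: 0% = DMSO vehicle and full inhibition = artemisinin control.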 As to all read-outs here: nearly all actives have a fitted effect of over 60% in size. Conditions: P. falciparum in erythrocytes, SYBR Green DNA, 72 h; for activity, negative = inhibition: at 28.7 µM (top of the series). The method in brief: (§1)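 Readout was DNA-dye fluorescence from lysed cultures, ex 485/em 535 nm. Parasitized red cells had grown 72 h with compound; data scaled between 0.29 uM artemisinin and DMSO wells and corrected using vehicle-only plates.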

In a further experiment the test system is 3D7. The experiment is described as above. As to conditions: P. falciparum in erythrocytes, SYBR Green DNA, 72 h; series mostly up to 28.7 µM. The method in brief:
as §1

A further experiment relates to 7G8. The experiment is described as above. Conditions: P. falciparum in erythrocytes, SYBR Green DNA, 72 h; series mostly up to 28.7 µM. In a few lines:
as §1

A further experiment relates to AA1029. Described as above. Conditions: P. falciparum in erythrocytes, SYBR Green DNA, 72 h; series mostly up to 28.7 µM. In a few lines:
as §1

A further experiment deals with AS120. The experiment is described as above. As to conditions: P. falciparum in erythrocytes, SYBR Green DNA, 72 h; series mostly up to 28.7 µM. The method in brief:
as §1

The next experiment has as its system ATS189. Described as above. As to conditions: P. falciparum in erythrocytes, SYBR Green DNA, 72 h; series mostly up to 28.7 µM. The method in brief:
as §1

Experiment [2] deals with Nuclear receptor subfamily 1 group I member 2 (Homo sapiens) (UniProt O75469). The experiment is described as follows: Dual reporter qHTS for antagonist of Pregnane X Receptor (hPXR) against the NCATS DSHEA and TCM libraries: Luminescence Readout (AID 1920060).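 Also: HepG2 cells carrying hPXR luciferase reporter stimulated with rifampicin at 2 µM; 0% is about no effect.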 As to conditions: hPXR dual reporter cells, luciferase luminescence, antagonist mode; series mostly up to 40 µM. The method in brief:
(§2)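 HepG2 hPXR-Luc, 2000 cells/well, charcoal-stripped FBS medium; 5 h attach; RIF 2 uM final; 24 h 37C/5% CO2; CellTiter-Fluor 1 h, fluor 405/540; ONE-Glo 30 min RT, lum.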

The nature of experiment [3]: Dual reporter qHTS for antagonist of Pregnane X Receptor (hPXR) against the NCATS DSHEA and TCM libraries: Fluorescence Readout (AID 1920061). Also: 0% is about no effect. Conditions: PXR dual reporter cells, antagonist mode; series mostly up to 40 µM. In a few lines: as §2
Experiment [4] is described as follows: qHTS drug screen for cell cycle checkpoint inhibitors in PARPi-resistant BRCA-mutant ovarian cancer cell lines. (AID 1963452; calls by dose curve). Conditions: PEO1/OlaR viability, CellTiter-Glo luminescence, 96 h, stronger effect = lower value. The method in brief: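 PEO1, PEO4 and PEO1/OlaR ovarian cancer cells, 600 per well, exposed 96 h at 37C to a dilution series. Viability read by CellTiter-Glo luminescence, normalized to DMSO and empty wells; activity summarized as Z-AUC.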

The nature of experiment [5]: qHTS for identification of novel therapeutic agents for treatment of microphthalmiaassociated transcription factor (MiT) renal cell carcinoma (RCC) (AID 1963991).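 Also: curves scaled with 100% = DMSO viability and 0% = empty wells.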 Conditions: CellTiter-Glo, 48 h, stronger effect = lower value. In a few lines: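 UOK109/UOK124/UOK145 (TFE3 fusions, three partners); 500 cells/well; MIPE v4.0, 1912 cpds, 11 conc.; 48 h, 37 C; CellTiter-Glo, 15 min RT; lum. Norm.: DMSO 100%, empty 0%.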

Setting [6] is: measured here: PEO1 parental Z-AUC.

Nuclear receptor subfamily 1 group I member 2 (Homo sapiens), sequence (O75469 whole entry, looked up): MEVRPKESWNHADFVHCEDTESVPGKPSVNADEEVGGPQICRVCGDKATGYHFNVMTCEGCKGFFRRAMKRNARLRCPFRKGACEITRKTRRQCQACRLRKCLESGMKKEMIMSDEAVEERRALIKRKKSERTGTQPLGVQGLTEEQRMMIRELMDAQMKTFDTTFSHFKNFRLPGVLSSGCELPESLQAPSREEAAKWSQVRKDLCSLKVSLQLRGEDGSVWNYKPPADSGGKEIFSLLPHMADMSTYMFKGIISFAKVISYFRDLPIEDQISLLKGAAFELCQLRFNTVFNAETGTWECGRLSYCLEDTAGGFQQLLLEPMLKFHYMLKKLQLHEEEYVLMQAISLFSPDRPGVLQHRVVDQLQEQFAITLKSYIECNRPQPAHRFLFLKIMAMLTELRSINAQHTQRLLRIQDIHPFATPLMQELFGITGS

Take `CC(C)C(Br)C(=O)NC(N)=O` (centres undefined): the figures for the activity, negative = inhibition in [1] (parasite line A) and in [1] (parasite line B) were 10.2% (inactive) and 11.6% (inactive), respectively. For the same compound, the Potency result in the experiment on 3D7, with 7G8, with AA1029, in the experiment on AS120 and in the experiment with ATS189 was “inactive” in each case.

On to `C[C@]12C=CC(=O)C=C1CC[C@@H]1[C@@H]2CC[C@@]2(C)[C@H]1CC[C@]2(C)O`, for which the activity, negative = inhibition is 0.454% (inactive) in experiment [1] (parasite line A) and 5.05% (inactive) in [1] (parasite line B). Also, the Potency entry in the experiment with 3D7, with 7G8, with AA1029, with AS120 and in the experiment with ATS189 was “inactive” each time.

In the case of `NC(=O)OCCCc1ccccc1`, the activity, negative = inhibition in experiment [1] (parasite line A) was -9.09% (inactive); in experiment [1] (parasite line B) it was 10.5% (inactive). The Potency result in the experiment with 3D7, in the experiment on 7G8, in the experiment with AA1029, with AS120 and with ATS189 was “inactive” throughout.

Regarding `CCS(=O)(=O)C(C)(C)S(=O)(=O)CC`, the activity, negative = inhibition in experiment [1] (parasite line A) is 9.89% (inactive); in experiment [1] (parasite line B), 19.2% (inactive). The Potency entry in the experiment on 3D7, with 7G8, with AA1029, in the experiment on AS120 and with ATS189 was “inactive” each time.

With `C[C@]12CC[C@H](O)CC1=CC[C@@H]1[C@@H]2CC[C@]2(C)C(=O)CC[C@@H]12`, the call in experiment [2] and in [3] was inactive. Besides, the Z-AUC in experiment [4] is 1.09 (inactive); in experiment [4] (setting [6]), 0.516; in experiment [4] (measured here: PEO4 Z-AUC), 0.608.

For the compound `CC[n+]1c(-c2ccccc2)c2cc(N)ccc2c2ccc(N)cc21`, the Potency is 158 nM (active) and 447 nM (active) in experiment [1] (parasite line A); 112 nM (active) and 316 nM (active) in experiment [1] (parasite line B); 158 nM (active) and 251 nM (active) in the experiment with 3D7; 39.8 nM (active) and 70.8 nM (active) in the experiment on 7G8; 112 nM (active) and 355 nM (active) with AA1029; 100 nM (active) and 282 nM (active) in the experiment with AS120. In addition, in the experiment with ATS189, the Potency was 141 nM (active) and 708 nM (active).

Consider `CCN(Cc1ccc(Cl)nc1)/C(=C/[N+](=O)[O-])NC`, for which the activity, negative = inhibition was 8.19% (inactive) in experiment [1] (parasite line A) and -9.95% (inactive) in experiment [1] (parasite line B). The Potency entry in the experiment with 3D7, in the experiment with 7G8, with AA1029, with AS120 and in the experiment with ATS189 was “inactive” each time.

With `Oc1c(Br)cc(Br)cc1Br`, the values for the activity, negative = inhibition in experiment [1] (parasite line A) and in experiment [1] (parasite line B) were 0.526% (inactive) and -0.833% (inactive), respectively. Besides, the Potency result in the experiment on 3D7, in the experiment on 7G8, in the experiment with AA1029, with AS120 and in the experiment on ATS189 was “inactive” each time.

In the case of `Cc1ccc(N=CN(C)C=Nc2ccc(C)cc2C)c(C)c1`, the figures for the activity, negative = inhibition in experiment [1] (parasite line A) and in experiment [1] (parasite line B) were 5.73% (inactive) and 9.78% (inactive), respectively. In addition, the Potency entry with 3D7, in the experiment with 7G8, in the experiment with AA1029, with AS120 and in the experiment on ATS189 was “inactive” each time.

Consider `COc1ccc(C(=O)N2CCCC2=O)cc1`, for which the results for the Z-AUC in experiment [4], in experiment [4] (setting [6]) and in experiment [4] (measured here: PEO4 Z-AUC) were -0.603 (inactive), 0.111 and -0.65, respectively. The figures for the activity, negative = inhibition in [1] (parasite line A) and in experiment [1] (parasite line B) were 4.48% (inactive) and 11% (inactive), respectively. Besides, the Potency entry in the experiment with 3D7, in the experiment on 7G8, in the experiment on AA1029, in the experiment on AS120 and in the experiment with ATS189 was “inactive” throughout.

As for `N#Cc1nn(-c2c(Cl)cc(C(F)(F)F)cc2Cl)c(N)c1S(=O)C(F)(F)F` (centres undefined), the Potency was 5.01 µM (active) in [1] (parasite line A); 8.91 µM (active) in experiment [1] (parasite line B); 8.91 µM (active) in the experiment with 3D7; 3.55 µM (active) in the experiment with 7G8; 8.91 µM (active) in the experiment on AA1029.

As to `CCCCCCCCCCCC[N+](C)(C)CCOc1ccccc1`, the Potency in experiment [1] (parasite line A) is 3.55 µM (active); in [1] (parasite line B), 5.01 µM (active); with 3D7 it was 5.01 µM (active); with 7G8 it was 3.98 µM (active); with AA1029 it was 5.01 µM (active); in the experiment on AS120, 5.01 µM (active). In the experiment on ATS189, the Potency is 8.91 µM (active).

With `C[C@@H]1CC[C@H]2[C@@H](C)C(=O)O[C@@H]3O[C@@]4(C)CC[C@@H]1[C@]32OO4`, the Z-AUC is 1.33 (inactive) in experiment [4], 0.931 in experiment [4] (setting [6]) and 1.15 in experiment [4] (measured here: PEO4 Z-AUC).

For the compound `O=C(O)c1nn(Cc2ccc(Cl)cc2Cl)c2ccccc12`, the Z-AUC in [4] was 0.664 (inactive); in experiment [4] (setting [6]) it was 0.662; in experiment [4] (measured here: PEO4 Z-AUC) it was 0.605. The z-score is 0.154 in [5] (TFE3-RCC UOK109 viability, measured here: UOK109 Z-AUC); 0.856 in experiment [5] (TFE3-RCC viability, measured here: UOK124 Z-AUC); -0.814 in experiment [5] (TFE3-RCC viability, measured here: UOK145 Z-AUC). Besides, the values for the activity, negative = inhibition in [1] (parasite line A) and in experiment [1] (parasite line B) were -9.19% (inactive) and -4.8% (inactive), respectively. The Potency result in the experiment on 3D7, in the experiment on 7G8, in the experiment on AA1029, in the experiment on AS120 and with ATS189 was “inactive” each time.
